A short description of assay [1]: resazurin metabolic signal in HepG2 cells – cell-based, resazurin fluorescence, 24 h, PK04 Diversity Set, profiling panel (AID 1172). Particulars: HepG2 viability, higher = more signal.
Assay [2] can be described thus: budding yeast growth changes without added modifier – OD600, strain BY4716, 24 h, basal condition, primary screen (AID 1173). Particulars: S. cerevisiae BY4716 growth, OD600, 24 h; higher = more signal, called active from +8 up or from −8 down.
Assay [3] can be described thus: viability profiling in MM1S myeloma cells – cell-based, resazurin fluorescence, basal, 24 h, PK04 Diversity Set, profiling panel (AID 1174).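 Also: MM1S multiple myeloma cell line.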 The settings on record: higher = more signal, called active from +8 up or from −8 down.
Assay [4] deals with Dihydroorotate dehydrogenase (quinone), mitochondrial (Plasmodium falciparum (isolate 3D7)) (UniProt Q08210). In words: inhibition of P. falciparum DHODH – biochemical, C-terminal His tag, absorbance 600 nm, primary screen (AID 1175).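 Also: recombinant parasite enzyme with a five histidine tag at its C terminus.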 The settings on record: PfDHODH enzyme, DCIP absorbance 600 nm; higher = more signal, called active from +8 up or from −8 down.
Chain of Dihydroorotate dehydrogenase (quinone), mitochondrial (Plasmodium falciparum (isolate 3D7)) (Q08210 whole entry, looked up): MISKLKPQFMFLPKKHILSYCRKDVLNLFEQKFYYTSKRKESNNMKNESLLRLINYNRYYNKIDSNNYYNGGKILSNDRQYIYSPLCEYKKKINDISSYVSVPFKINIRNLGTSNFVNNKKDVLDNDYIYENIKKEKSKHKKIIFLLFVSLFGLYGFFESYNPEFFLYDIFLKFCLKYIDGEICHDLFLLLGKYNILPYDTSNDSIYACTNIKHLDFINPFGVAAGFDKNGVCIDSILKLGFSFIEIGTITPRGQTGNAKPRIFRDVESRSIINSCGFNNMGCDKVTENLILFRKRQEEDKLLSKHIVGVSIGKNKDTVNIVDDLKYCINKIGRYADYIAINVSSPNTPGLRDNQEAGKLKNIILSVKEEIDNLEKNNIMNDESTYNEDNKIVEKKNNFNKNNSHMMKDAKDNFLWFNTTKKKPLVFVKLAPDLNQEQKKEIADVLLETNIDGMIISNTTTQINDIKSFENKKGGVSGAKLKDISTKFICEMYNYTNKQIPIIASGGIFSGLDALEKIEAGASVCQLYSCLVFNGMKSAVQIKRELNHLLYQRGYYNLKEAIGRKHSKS
Assay [5] is described as follows: inhibition of PAO1 biofilm formation – strain PAO1, LB-PBS medium, absorbance 600 nm, primary screen (AID 1176). Particulars: P. aeruginosa PAO1 growth/biofilm, A600, 12 h; higher = more signal.
Assay [6] can be described thus: growth modulation of vineyard yeast isolate – strain RM11-1a, OD600, basal, 24 h, primary screen (AID 1177).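 Also: cultures grown under basal conditions with no added stressor.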 Particulars: S. cerevisiae RM11-1a growth, OD600, 24 h; higher = more signal, called active from +8 up or from −8 down.
Assay [7] is described as follows: growth of efflux-deficient E. coli DRC39 – strain DRC39, OD650, 24 h, E. coli filamentation inducers, primary screen (AID 1178).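 Also: growth measured as culture turbidity by optical density at 650 nm.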 The settings on record: E. coli DRC39 acrAB, higher = more signal, called active from +8 up or from −8 down.
Assay [8] can be described thus: growth of efflux-deficient E. coli DRC39 – strain DRC39, OD650, 48 h, E. coli filamentation inducers, primary screen (AID 1179).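 Also: screen aims at cell division blockers that make cells filament.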 The settings on record: E. coli DRC39 delta-acrAB growth, higher = more signal, called active from +8 up or from −8 down.
Assay [9] in a line: viability profiling in RPMI8226 myeloma cells – cell-based, resazurin fluorescence, basal, 24 h, PK04 Diversity Set, profiling panel (AID 1180).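 Also: RPMI8826 multiple myeloma cell line at 5000 cells per well.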 Particulars: higher = more signal.
The target of assay [10] is E3 ubiquitin-protein ligase XIAP (Homo sapiens) (UniProt P98170). As to the kind of experiment: small molecules binding XIAP protein – biophysical, small-molecule microarray, fluorescence 635 nm, primary screen (AID 1181).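 Also: score merges 667 nm emission and signal to noise over triplicate slides.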 Particulars: higher = more signal.
Chain of E3 ubiquitin-protein ligase XIAP (Homo sapiens) (P98170 whole entry, looked up, the tested form may be a part): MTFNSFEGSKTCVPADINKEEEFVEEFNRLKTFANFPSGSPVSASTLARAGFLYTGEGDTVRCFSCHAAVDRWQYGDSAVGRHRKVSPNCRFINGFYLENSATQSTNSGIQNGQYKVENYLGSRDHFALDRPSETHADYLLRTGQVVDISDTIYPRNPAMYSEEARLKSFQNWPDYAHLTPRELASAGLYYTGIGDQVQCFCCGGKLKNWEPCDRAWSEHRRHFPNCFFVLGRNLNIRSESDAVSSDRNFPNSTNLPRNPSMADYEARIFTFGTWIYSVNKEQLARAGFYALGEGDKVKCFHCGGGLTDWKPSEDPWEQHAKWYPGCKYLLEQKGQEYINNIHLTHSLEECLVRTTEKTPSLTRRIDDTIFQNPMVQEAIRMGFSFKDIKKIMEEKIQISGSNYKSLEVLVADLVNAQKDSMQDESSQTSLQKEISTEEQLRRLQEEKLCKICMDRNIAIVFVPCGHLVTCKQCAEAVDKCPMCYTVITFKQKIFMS
Assay [11] has as its system XIP peptide (Xip251-270) binding. As to the kind of experiment: XIP fragment 251-270 binding compounds – biochemical, small-molecule microarray, fluorescence 635/667 nm, 0.1 µg/mL protein, primary screen (AID 1182). The settings on record: fluorescent protein binding, 635 nm, higher = more signal, called active from +8 up or from −8 down.
Assay [12] deals with XIP peptide (Xip251-270). In words: compounds binding XIP fragment 251-270 – biochemical, small-molecule microarray, fluorescence 635/667 nm, 0.5 µg/mL protein, primary screen (AID 1183). Particulars: fluorescence 635 nm, higher = more signal.
Assay [13] in a line: blood-stage malaria parasite viability loss – strain 3D7, DAPI fluorescence, 100 nL, primary screen (AID 1184).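 Also: parasites grown inside human red blood cells in medium with human serum.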 Particulars: P. falciparum 3D7 growth, 3 d, higher = more signal.
In assay [14] the target is Homeobox protein Hox-A13 (Mus musculus) (UniProt Q62424). As to the kind of experiment: disruptors of Hoxa13 oligonucleotide interaction – biochemical, fluorescence polarization, labeled oligonucleotide, primary screen (AID 1185). Particulars: Hoxa13:DNA binding, 15 min, higher = more signal, called active from +8 up or from −8 down.
Chain of Homeobox protein Hox-A13 (Mus musculus) (Q62424 whole entry, looked up): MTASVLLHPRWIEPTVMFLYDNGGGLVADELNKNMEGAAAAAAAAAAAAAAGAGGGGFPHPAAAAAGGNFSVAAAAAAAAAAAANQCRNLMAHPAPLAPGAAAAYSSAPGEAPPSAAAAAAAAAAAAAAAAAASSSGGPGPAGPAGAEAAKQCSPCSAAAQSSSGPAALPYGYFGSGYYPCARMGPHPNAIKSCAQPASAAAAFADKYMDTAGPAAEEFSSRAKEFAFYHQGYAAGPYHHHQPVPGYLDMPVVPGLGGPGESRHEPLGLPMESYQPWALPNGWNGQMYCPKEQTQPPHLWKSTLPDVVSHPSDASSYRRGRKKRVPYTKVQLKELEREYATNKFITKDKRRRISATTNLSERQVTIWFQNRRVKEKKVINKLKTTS
A short description of assay [15]: blockers of DNA damage checkpoint Chk1 activation – imaging, HeLa, hydroxyurea, phospho-Chk1 antibody, percent positive cells, primary screen (AID 1186). The settings on record: hydroxyurea-induced phospho-Chk1 immunofluorescence imaging, higher = more signal.
Assay [16] can be described thus: blockers of DNA damage checkpoint Chk1 activation – imaging, HeLa, hydroxyurea, phospho-Chk1 nuclear intensity, primary screen (AID 1187). Particulars: hydroxyurea-induced phospho-Chk1 immunofluorescence imaging, higher = more signal.

Active and inactive are the calls of the source. Unless noted, no rule for the calls is given here.

On to `O=C(CS)NCCCCCCNC(=O)[C@H]1C[C@H]2C(=O)N[C@@H](Cc3ccccc3)C(=O)N2[C@H]1c1cccc(OCCO)c1`, for which the z-score is -0.351 in [1]; 0.765 (inactive) in [2]; -0.453 (inactive) in assay [3]; 0.889 (inactive) in [5]; 0.765 (inactive) in assay [6]; -0.0049 (inactive) in assay [7]. In addition, the z-score was 0.57 (inactive) in [8]; -0.614 in assay [9]; 0.107 in [13]; -1.03 (inactive) in assay [14]; -0.0078 (inactive) in [15]; 0.671 (inactive) in assay [16]. Also, the composite z-score in assay [4] was -0.439 (inactive); in assay [10] it was 0.316; in [11] it was 0.168 (inactive); in assay [12], 0.825.

Consider `COCCOC(=O)N1C(=O)[C@@]2(c3cc(C#CC4=CCCCC4)ccc31)[C@H](c1ccccc1OCCO)N1[C@H](c3ccccc3)[C@H](c3ccccc3)OC(=O)[C@H]1[C@@H]2C(=O)N1CCc2cc(OC)c(OC)cc2C1`, for which the z-score in [1] was -0.605; in assay [2], 1.46 (inactive); in [3] it was -0.347 (inactive); in assay [5] it was 1.92 (inactive); in [6] it was 2.25 (inactive); in assay [7], -0.398 (inactive). For the same compound, the z-score in assay [8] is 0.425 (inactive); in assay [9] it was -0.486; in assay [13] it was -1.68; in assay [14], 2.38 (inactive); in assay [15] it was 0.0575 (inactive); in assay [16], 0.139 (inactive). Also, the composite z-score in assay [4] was -0.349 (inactive); in assay [10] it was -0.11; in assay [11], 3.26 (inactive); in [12], 0.717.

Take `C=CCNC(=O)[C@@H]1[C@H]2C(=O)O[C@H](c3ccccc3)[C@H](c3ccccc3)N2[C@H](c2ccc(OCCO)cc2)[C@@]12C(=O)N(C(=O)OCCOC)c1ccc(C#CC3=CCCCC3)cc12`: the z-score is -0.344 in assay [1]; 1.83 (inactive) in [2]; -0.897 (inactive) in assay [3]; 2.17 (inactive) in assay [5]; 2.57 (inactive) in assay [6]; -0.713 (inactive) in [7]. Also, the z-score in assay [8] is -0.206 (inactive); in assay [9] it was -1.66; in assay [13] it was -2.19; in [14], 0.713 (inactive); in [15], 0.201 (inactive); in assay [16], 0.474 (inactive). In addition, the composite z-score in assay [4] was -1.47 (inactive); in assay [10], -0.426; in assay [11], 0.0094 (inactive); in [12], 0.659.

As for `CCOC(=O)[C@H]1C/C=C/C[C@H](C(=O)OCC)C(=O)O[C@H]2[C@@H](OC)O[C@H](CO)[C@@H](OC(=O)CCc3ccccc3)[C@@H]2OC1=O`, the z-score is -0.144 in assay [1]; -1.08 (inactive) in [2]; 0.204 (inactive) in assay [3]; 0.759 (inactive) in [5]; -0.143 (inactive) in [6]; 0.735 (inactive) in assay [7]. For the same compound, the z-score in assay [8] was 0.558 (inactive); in [9] it was 0.116; in [13], -1.24; in assay [14], -2.57 (inactive); in assay [15], -0.0591 (inactive); in assay [16] it was -0.23 (inactive). The composite z-score in [4] was -0.915 (inactive); in assay [10], 0.023; in [11] it was -0.0432 (inactive); in assay [12], 0.486.

As to `CCCCN1CC=CC23O[C@@H]4C=CCOC(=O)[C@@H]4[C@H]2C(=O)N(CCCO)[C@@H]3C1=O` (some centres undefined), the z-score was -1.09 in assay [1]; -0.233 (inactive) in [2]; -0.788 (inactive) in assay [3]; -0.193 (inactive) in [5]; 0.164 (inactive) in [6]; -1.33 (inactive) in assay [7]. The z-score in [8] is -1.28 (inactive); in assay [9], -0.848; in assay [13], -1.81; in [14] it was -4.48 (inactive); in assay [15], -0.247 (inactive); in assay [16] it was -0.169 (inactive). For the same compound, the composite z-score in [4] was -0.284 (inactive); in assay [10], 0.106; in [11] it was 0.769 (inactive); in assay [12] it was -0.374.

`CC(=O)NCCCC[C@@H]1NC(=O)[C@@H]2C[C@H](C(=O)O)[C@H](c3ccc(O)cc3)N2C1=O`: the z-score in assay [1] is -0.253; in assay [2] it was 0.929 (inactive); in assay [3], 0.699 (inactive); in assay [5], -0.819 (inactive); in assay [6] it was 0.88 (inactive); in [7], 0.0763 (inactive). The z-score is -0.301 (inactive) in [8]; 0.517 in assay [9]; 0.174 in [13]; -2.19 (inactive) in [14]; 0.318 (inactive) in assay [15]; 0.202 (inactive) in assay [16]. Further, the composite z-score was 0.435 (inactive) in assay [4], -0.0796 in assay [10], 3.54 (inactive) in [11] and -0.0306 in assay [12].

As for `CCOC(=O)C[C@H]1[C@H](OC(=O)c2ccc(C(=O)c3ccccc3)cc2)[C@@H](NC(=O)c2ccc3ccccc3c2)c2cc(OCCCO)ccc2N1C(=O)c1ccccc1`, the z-score in [1] was -0.55; in [2], -0.592 (inactive); in [3] it was -0.377 (inactive); in assay [5], 0.055 (inactive); in assay [6], -0.617 (inactive); in assay [7] it was 0.347 (inactive). Further, the z-score in assay [8] is 0.212 (inactive); in [9], -0.539; in assay [13], 1.45; in assay [14], -0.683 (inactive); in assay [15] it was 0.451 (inactive); in assay [16] it was 0.0368 (inactive). Moreover, the composite z-score in [4] was -0.46 (inactive); in assay [10], -0.0367; in assay [11] it was 1.39 (inactive); in assay [12] it was 0.444.

With `CC(C)N1CC=CC23O[C@@H]4C=CCOC(=O)[C@@H]4[C@H]2C(=O)N(C(C)CO)[C@@H]3C1=O` (some centres undefined), the z-score in assay [1] is 0.629; in [2] it was 0.433 (inactive); in [3] it was 0.273 (inactive); in assay [5] it was 0.578 (inactive); in assay [6] it was -0.603 (inactive); in [7] it was 0.17 (inactive). The z-score is -0.155 (inactive) in assay [8]; 0.0803 in [9]; 0.383 in assay [13]; -3.67 (inactive) in assay [14]; 0.113 (inactive) in [15]; -0.0881 (inactive) in [16]. Also, the composite z-score in [4] was -0.218 (inactive); in assay [10], 0.226; in [11], -0.409 (inactive); in assay [12], 0.291.

In the case of `COc1c(C)cc(-c2cc3c(c(-c4ccccc4)n2)[Si](C(C)C)(C(C)C)OC3)cc1C`, the z-score is 0.0316 in assay [1]; 0.256 (inactive) in [2]; 0.416 (inactive) in assay [3]; 0.173 (inactive) in [5]; -0.741 (inactive) in assay [6]; 0.762 (inactive) in assay [7]. Moreover, the z-score is 0.319 (inactive) in [8]; 0.798 in assay [9]; -1.03 in [13]; -0.238 (inactive) in assay [14]; -0.645 (inactive) in [15]; -0.268 (inactive) in assay [16]. Also, the composite z-score was -0.149 (inactive) in assay [4], 0.205 in assay [10], 0.518 (inactive) in assay [11] and -0.479 in [12].

Source of the values: PubChem BioAssay.
